# Sampled rows, rich in hits. Any-hit rate of the full collection: about 10%.
# GPT2 inh = GPT2 alanine aminotransferase inhibition; AID 1671188; Recombinant GPT2, coupled pyruvate oxidase/HRP Amplex Red fluorescence; Potency, µM (top dose mostly 57.7 µM), inactives show at the highest dose activity change, negative = inhibition, actives largely listed as inhibitors; 0.25% of 100,000 active; further: on the % scale 0 is the no-effect control and ±100 the full control effect; nearly all actives have a fitted effect of over 60% in size
#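 Recombinant GPT2 (10ng/uL) with 250uM a-KG and 2mM L-alanine, 30 min at room temperature, in HEPES pH 7.5 buffer. Pyruvate detected by pyruvate oxidase/HRP/Amplex Red fluorescence after 30 min in the dark; AOA (50uM) as positive control.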
# FLuc inh = blocks purified firefly luciferase enzyme activity. P08659. purified P. pyralis luciferase, luminescence, biochemical. Potency, µM (top dose mostly 115 µM), actives largely listed as inhibitors. 2.5% of 76,000 active. AID 1347043; further: on the % scale 0 is the no-effect control and ±100 the full control effect; nearly all actives have a fitted effect of over 65% in size
# Target sequence (P08659 whole entry, looked up): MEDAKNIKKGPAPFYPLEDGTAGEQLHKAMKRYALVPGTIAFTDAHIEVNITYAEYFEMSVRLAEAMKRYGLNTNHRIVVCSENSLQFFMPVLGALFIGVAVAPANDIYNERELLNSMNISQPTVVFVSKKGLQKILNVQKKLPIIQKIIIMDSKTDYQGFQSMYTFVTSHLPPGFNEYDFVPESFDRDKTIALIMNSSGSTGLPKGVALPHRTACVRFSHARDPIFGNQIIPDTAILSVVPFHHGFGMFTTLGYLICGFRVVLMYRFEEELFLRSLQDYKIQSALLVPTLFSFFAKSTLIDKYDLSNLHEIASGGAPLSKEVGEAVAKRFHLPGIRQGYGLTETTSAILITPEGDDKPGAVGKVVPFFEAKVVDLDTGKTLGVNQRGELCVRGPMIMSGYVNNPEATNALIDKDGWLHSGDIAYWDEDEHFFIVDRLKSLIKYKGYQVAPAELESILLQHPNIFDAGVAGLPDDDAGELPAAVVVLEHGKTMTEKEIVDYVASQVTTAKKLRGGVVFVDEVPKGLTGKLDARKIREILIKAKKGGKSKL
#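 Inhibitors were tested against purified firefly luciferase in a biochemical, low-substrate format (both substrates at 10uM) and luminescence measured with a CCD imager.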
# 3T3 cytotox = kills NIH 3T3 cells. NIH 3T3 viability, CellTiter-Glo ATP luminescence, 48-72 h. Potency, µM (top dose mostly 96.7 µM), for inactives: at the highest dose activity change, negative = cytotoxicity, hits mostly inhibitors. 4.3% of 94,000 active. AID 1345082; further: on the % scale 0 is the no-effect control and ±100 the full control effect; nearly all actives have a fitted effect of over 55% in size
#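 Cytotoxicity was measured by CellTiter-Glo ATP luminescence after 48 or 72 h compound exposure at 37 °C. Mouse NIH 3T3 fibroblasts were seeded at 400 cells/well and dosed by 23 nL pin transfer.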
# HEK cytotox = HEK 293 cell cytotoxicity; HEK 293 viability, ATP luminescence (CellTiter-Glo), 48-72 h; Potency, µM (series often up to 115 µM), without a hit: at the top dose activity change, negative = cytotoxicity, usual class: inhibitors; 6.6% of 94,000 active; further: on the % scale 0 is the no-effect control and ±100 the full control effect; nearly all actives have a fitted effect of over 60% in size
#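 Viability of HEK 293 cells, plated at 250 cells/well, was judged by cellular ATP after compound treatment for 48 or 72 hr. Luminescence was imaged 10 min after CellTiter-Glo addition at room temperature.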
# hNpr1 antagonist = blocks ANP-stimulated signaling of human Npr1 receptor; 1.6% of 76,000 active; P16066; HEK293 hNpr1 GloSensor cGMP, ANP-stimulated luminescence; Potency, µM (highest dose often 46.3 µM), for inactives: at the top dose activity change, negative = inhibition, hits mostly inhibitors; calls by dose curve; further: on the % scale 0 is the no-effect control and ±100 the full control effect; nearly all actives have a fitted effect of over 60% in size
#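 Compound pre-incubated 30 min at room temperature on GloSensor-loaded HEK293 cells stably carrying hNpr1 and the pGS-40F cGMP biosensor. Stimulation uses hNppA at 0.1 nM final; luminescence is taken at baseline and 20 min post-agonist.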
# NPR1 antag cnf = hNpr1 antagonism, confirmation assay. shares compounds with hNpr1 antagonist. Potency, µM (titrated, usually from 57.6 µM), for inactives: at the highest dose activity change, negative = inhibition, actives largely listed as inhibitors. HEK293 hNpr1 cGMP GloSensor luminescence, ANP-stimulated. AID 1347044. 76% of 1,400 active; calls by dose curve; further: nearly all actives have a fitted effect of over 70% in size
# Npr2 selectivity = antagonizes human Npr2, subtype selectivity check | HEK293 hNpr2 GloSensor cGMP luminescence, CNP-stimulated | 67% of 1,400 active | AID 1347046 | shares compounds with hNpr1 antagonist | Potency, µM (doses to about 57.6 µM), for inactives: at the top dose activity change, negative = inhibition, most hits filed as inhibitors; calls by dose curve; further: nearly all actives have a fitted effect of over 70% in size
# FLuc inh counter = FLuc enzyme inhibition, Npr1 counter-screen; Potency, µM (titrated, usually from 57.6 µM), for the others: at the top dose activity change, negative = inhibition, hits mostly inhibitors; 0.7% of 1,400 active; shares compounds with hNpr1 antagonist; purified FLuc enzyme, luminescence, Km substrate; further: series mostly up to about 58 µM; 0% is about no effect
# GloSensor cGMP = reduces cGMP signal in GloSensor control cells; shares compounds with hNpr1 antagonist; HEK293 GloSensor cGMP, SNP-stimulated, luminescence; Potency, µM (doses to about 57.6 µM), for the others: top-dose activity change, negative = inhibition, usual class: inhibitors; 69% of 1,400 active; calls by dose curve; further: on the % scale 0 is the no-effect control and ±100 the full control effect; nearly all actives have a fitted effect of over 70% in size
# An asterisk follows results filed as active; i = inactive; ? = inconclusive; . = not tested or not shown; [ ] = remark or other dose. Unless noted, the call rests on the fitted dose curve; in most records, active means well fitted curve in the direction sought with a large enough effect; inconclusive means small, poorly fitted or top-dose-only effect, or another doubt; inactive means no such curve, though single readings can be large; an effect the other way counts as inactive or inconclusive. Potency means the concentration at half of the fitted maximal effect.
SMILES,GPT2 inh,FLuc inh,3T3 cytotox,HEK cytotox,hNpr1 antagonist,NPR1 antag cnf,Npr2 selectivity,FLuc inh counter,GloSensor cGMP
Cc1nc2cnccn2c1C(=O)NC1CCCCC1,.,.,-6.3%[138 µM],1.2%[172 µM],.,.,.,.,.
CC1=C[C@@H](CN2CCN(c3ncccn3)CC2)[C@H](C(C)C)C[C@H]1Cc1nnc(-c2ccccc2F)o1,1.0%,i,39.8µM*,31.6µM*,-21.2%,?,?,-2.4%,27.3µM*
Cc1cnc(C(=O)N[C@@H]2CCC[C@@H]2C(=O)N2CCN(c3cccc(C)c3C)CC2)cn1,2.4%,i,-32.8%,?,1.5%,.,.,.,.
Fc1ccc2c(c1)nc1n2[C@@H](CNCc2cnc3ccccc3c2)COC1,-5.4%[88.5 µM],i,-26.4%[138 µM],?,35.5µM*,39.6µM*,?,-2.6%[86.2 µM],39.6µM*
O=C(c1csc(N2CCN(c3ccccc3)CC2)n1)N1CCN(c2ccccn2)CC1,?,i,3.2%,-39.5%,12.6µM*,27.3µM*,24.3µM*,-0.2%,24.3µM*
Cc1nc(C2CC23CCN(C(=O)Nc2ccccc2F)CC3)no1 (stereo not drawn),3.7%,.,-25.1%,-29.2%,.,.,.,.,.
Cc1ccccc1Oc1c(CCC(=O)N2CCSCC2)c(C)nn1-c1ccc(F)cc1,i,i,?,?,-24.9%,.,.,.,.
CCOc1ccccc1CN1CCCN(Cc2ccncc2)C(c2ccccc2)CC(=O)NCC1 (stereo not drawn),i,i,?,?,-19.4%,.,.,.,.
O=C(Nc1ccc2c(N3CCCC3)ncnc2c1)c1ccc(Br)cc1,i,?,?,?,-25.8%,.,.,.,.
O=C(CC1CCCCC1)N1CCC(Cc2nc(-c3ccc(F)cc3)no2)CC1,3.1%,i,?,?,3.98µM*,4.85µM*,5.44µM*,-1.0%,4.85µM*
O=C1COCC2(CN1)CN(c1ccc(Oc3ccccc3)cc1)C2,3.0%[88.5 µM],i,?,?,7.08µM*,11.1µM*,9.94µM*,-4.3%[86.2 µM],9.94µM*
Cc1cccc(CNC(=O)c2ccc(OC3CCN(CCc4ccccc4)CC3)cc2)n1,i,i,?,?,1.8%,.,.,.,.
O=C(Nc1cc(F)cc(F)c1)N1CCC(CCNC(=O)C2(c3ccccc3)CC2)CC1,-17.9%,i,31.6µM*,50.1µM*,-26.1%,-19.1%,-10.5%,4.8%,5.0%
CC(=O)Nc1ccc(OCC(=O)NC(C)c2ccccc2)nc1 (stereo not drawn),1.5%,i,-13.1%,2.8%,1.0%,.,.,.,.
COc1ccc(C(=O)N2CCN(C(=O)c3nc4cccnc4n(C4CCCC4)c3=O)CC2)cc1,-5.7%,.,-22.6%,-0.3%,.,.,.,.,.
Cc1ccccc1S(=O)(=O)N1CCC(CCC(=O)O)CC1,-2.4%,i,i,-0.5%,-0.9%,.,.,.,.
COc1ccc(OC)c(CN2CCCn3nc(C)c(-c4ccnn4C(C)C)c32)c1,1.9%[88.5 µM],i,-17.7%[138 µM],?,-17.9%[70.6 µM],.,.,.,.
Cc1nn2c(c1-c1ccccc1Oc1ccccc1)N(CC1CC1)CCC2,-2.5%[88.5 µM],i,31.6µM*,28.2µM*,?,39.6µM*,35.3µM*,-11.0%[86.2 µM],39.6µM*
COc1ccccc1N1CCN(C(=O)Cn2ccn3nc(-c4ccc(F)cc4)c(CO)c3c2=O)CC1,i,i,-6.7%,?,0.3%,.,.,.,.
C=CC1(C)CC2=CCC3C(C)(C(=O)O)CCCC3(C)C2CC1OC(C)=O (stereo not drawn),1.5%[27.3 µM],.,.,.,.,.,.,.,.
Cc1ccc(S(=O)(=O)NC[C@H]2O[C@H](Cc3cc(-c4cccc(O)c4)on3)CC[C@@H]2O)cc1,?,i,?,?,?,?,?,?,?
Cc1ncsc1CN1CCC2(CC1)CC(Cc1nc(-c3ccccc3)no1)CCO2 (stereo not drawn),?,i,?,17.8µM*,10µM*,12.2µM*,17.2µM*,-9.8%,13.7µM*
O=C(c1cccc2[nH]ccc12)N1CCCC(n2cc(-c3nc(C4CC4)no3)nn2)C1 (stereo not drawn),i,i,?,?,11.2µM*,27.3µM*,?,-0.8%,?
COc1ccc(Cn2c(=O)c(C(=O)N3CCN(c4ncccn4)CC3)nc3cccnc32)cc1,i,.,-12.7%,?,.,.,.,.,.
COc1ccccc1-c1cccc(C(=O)N2CCC[C@H]2C(=O)NCc2cccc(C(F)(F)F)c2)c1,i,.,?,?,.,.,.,.,.
SMILES,GPT2 inh,FLuc inh,3T3 cytotox,HEK cytotox,hNpr1 antagonist,NPR1 antag cnf,Npr2 selectivity,FLuc inh counter,GloSensor cGMP
CCC(CC)CN1CCOCCNC(=O)CC1,-11.0%,i,-17.5%,-25.6%,5.9%,.,.,.,.
CC(C)(C)C(=O)NC[C@H]1O[C@H](Cc2cc(-c3ccc(F)cc3)on2)CC[C@@H]1O,-11.6%[88.5 µM],i,-10.5%[174 µM],?,?,?,?,19.8µM*,?
Cn1ccc(NC(=O)c2ccc3c(c2)NC(C)(CCCCc2ccccc2)CO3)n1 (stereo not drawn),i,i,39.8µM*,44.7µM*,10µM*,14µM*,19.8µM*,0.8%[86.2 µM],12.5µM*
CN1CCN(C(=O)C[C@@H]2CCNC[C@@H]2Cc2cc(-c3ccccc3)on2)CC1,-10.8%[88.5 µM],i,?,-29.5%[172 µM],-13.4%[70.6 µM],.,.,.,.
O=C(NCc1ccccc1)C1CCN(C(=O)c2ncn3c2COC(c2ccc(Cl)cc2)C3)CC1 (stereo not drawn),i,?,i,11.1%,4.1%,.,.,.,.
O=C(Nc1ccon1)[C@@H]1C[C@@H](c2ccc(F)cc2)N(Cc2ccccc2)C1,-8.8%[88.5 µM],i,?,31.6µM*,15.8µM*,31.4µM*,19.8µM*,2.2%[86.2 µM],17.7µM*
CC1(COc2cccnc2)COc2ccc(C(=O)NCc3ccc4c(c3)OCO4)cc2N1 (stereo not drawn),-10.2%[88.5 µM],i,?,?,25.1µM*,31.4µM*,31.4µM*,0.5%[86.2 µM],22.2µM*
C[C@H]1CCCN1C(=O)c1nnc(CNc2ccc(OC(F)(F)F)cc2)n1-c1ccccc1,i,i,-22.3%,?,-0.3%,.,.,.,.
COc1ccc(CN2C(=O)[C@H](OC)[C@@H]2C2=CCN(C(=O)C3CCCC3)CC2)cc1,i,.,?,?,.,.,.,.,.
